Data published in PubChem BioAssay (NCATS).
“And” between values parts separate entries of the source, which are not always exact repeats. Identical values can stand only once. Records with an inconclusive call do not appear. Some structures have more than one record in an assay (separate samples or runs), and their calls can disagree. The source made the active and inactive calls. Calls follow the shape of the dose curve; as a rule, active = well fitted curve in the direction sought with a large enough effect; inconclusive = small, poorly fitted or top-dose-only effect, or another doubt; inactive = no such curve, though single readings can be large; an effect the other way counts as inactive or inconclusive.
Potency is read from the fitted curve at half-maximal effect.

What follows are compounds tested against Cellular tumor antigen p53 (Homo sapiens) (UniProt P04637) (assay: Primary qHTS for small molecule compounds that upregulate eGFP-tagged delta133p53alpha (in N-terminal) cells. (AID 2060322; also: nearly all actives have a fitted effect of over 75% in size;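 as to activation: cells pre-induced with doxycycline then dosed without doxycycline; 0% = DMSO vehicle and 100% = reference activator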)). Details: NCI-H358 eGFP-delta133p53alpha fluorescence, 24 h; activation: active compounds read high.
Chain of Cellular tumor antigen p53 (Homo sapiens) (P04637 whole entry, looked up, the tested form may be a part): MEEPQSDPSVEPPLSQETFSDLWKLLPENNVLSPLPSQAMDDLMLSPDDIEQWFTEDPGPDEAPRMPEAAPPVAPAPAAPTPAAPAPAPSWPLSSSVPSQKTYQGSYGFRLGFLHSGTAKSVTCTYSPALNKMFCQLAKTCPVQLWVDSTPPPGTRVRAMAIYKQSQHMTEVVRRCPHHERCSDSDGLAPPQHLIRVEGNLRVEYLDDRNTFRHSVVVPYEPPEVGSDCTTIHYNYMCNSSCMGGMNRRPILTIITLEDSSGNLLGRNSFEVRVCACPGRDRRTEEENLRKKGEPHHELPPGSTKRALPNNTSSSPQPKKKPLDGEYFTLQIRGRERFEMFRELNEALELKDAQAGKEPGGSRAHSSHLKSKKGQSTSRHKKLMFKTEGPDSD
Outline: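 NCI-H358 cells pre-induced 24 h with 10 ng/ml doxycycline for eGFP-delta133p53alpha, plated dox-free and exposed 24 h at 37C to titrated compounds. Fixed, Hoechst-stained; gated GFP peak intensity by laser scanning cytometry, normalized to DMSO (0%) and 57.5 uM 5-azacytidine (100%).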
`O=C1c2ccccc2C(=O)c2ccccc21` was tested, and the activation was 0% (inactive).
For `CN1CCN(c2ccc([N+](=O)[O-])c3no[n+]([O-])c23)CC1`, the Potency was 21.3 µM (active) and the activation was 8.01% (inactive).
For `O=C(NC(=O)c1c(F)cccc1F)Nc1cc(Cl)c(OC(F)(F)C(F)C(F)(F)F)cc1Cl` (stereo unspecified), the activation was -13.4% (inactive).
For `CN(C)[C@@H]1C(=O)C(C(N)=O)=C(O)[C@@]2(O)C(=O)C3=C(O)c4c(O)cccc4[C@@](C)(O)[C@H]3C[C@@H]12`, the activation was -14.3% (inactive) and the Potency was 21.9 µM (active).
In the case of `CCCN(CCC)[C@H]1CCc2c(F)ccc(O)c2C1`, the activation is reported as 15.8% (inactive).
`CCn1cnc2c(Nc3cccc(Cl)c3)nc(N[C@@H]3CCCC[C@@H]3N)nc21` was tested, and the Potency was 6.01 µM (active).
For `CCCC(C)(COC(N)=O)COC(=O)NC(C)C` (stereo unspecified), the activation was -6.69% (inactive) and 15.9% (inactive).
`C[C@@H]1O[C@@H](O[C@@H]2C=C3CC[C@@H]4[C@@H](CC[C@]5(C)[C@H](c6ccc(=O)oc6)CC[C@@]45O)[C@@]3(C)CC2)[C@H](O)[C@H](O)[C@H]1O` was tested, and the activation was -11.3% (inactive).
For `Clc1ccc(CCC(Cn2ccnc2)Sc2c(Cl)cccc2Cl)cc1` (stereo unspecified), the activation was 18.6% (inactive) and -21.6% (inactive).
`N=C(N)c1ccc(CS(=O)(=O)F)cc1` was tested, and the activation was 3.92% (inactive).
`CC(C)(C)CC(C)(C)c1ccc(O)cc1` was tested, and the Potency was 28.2 µM (active) and 30.9 µM (active).
`ClCCCN1CCN(c2cccc(Cl)c2)CC1` was tested, and the activation was -2.82% (inactive).
For `NC(C(=O)O)c1cc(=O)[nH]o1` (stereo unspecified), the activation was -10.1% (inactive).
`CC(C)Oc1cccc(NC(=O)c2ccccc2C(F)(F)F)c1` was tested, and the activation was -17.6% (inactive).
For `COc1cc(CC#N)cc(OC)c1OC`, the activation was 2.82% (inactive).
For `CC[C@@H](CO)NC(=O)[C@@H]1C=C2c3cccc4[nH]cc(c34)C[C@H]2N(C)C1`, the activation was -0.565% (inactive) and -21.9% (inactive).
For `CC(C)(C)NCC(O)c1cc(Cl)c(N)c(C(F)(F)F)c1` (stereo unspecified), the activation was -6.21% (inactive).
`COc1ccc2c(c1OC)CN1CCc3cc4c(cc3C1C2)OCO4` (stereo unspecified) was tested, and the Potency was 34.3 µM (active) and the activation was 26.6% (inactive).
`CC(O)=C(C#N)C(=O)Nc1cc(Br)ccc1Br` was tested, and the activation was 1.6% (inactive).
With `C[N+]1(CCF)[C@@H]2CC[C@H]1CC(OC(=O)C(O)(c1ccccc1)c1ccccc1)C2` (stereo partly specified) the activation was 5.08% (inactive).
`NC(N)=NOCC[C@H](N)C(=O)O` was tested, and the activation was -12% (inactive).
`CC[C@@H](CO)NC(=O)[C@@H]1C=C2c3cccc4c3c(cn4C)C[C@H]2N(C)C1` was tested, and the activation was -3.95% (inactive) and -69.3% (inactive).
For `C#CCN[C@H](C)Cc1ccccc1`, the activation was 4.01% (inactive).
For `C1=C2CCCN[C@H]2[C@@H]2C[C@H]1[C@@H]1CCCCN1C2`, the activation was 1.08% (inactive).
In the case of `C[C@](O)(CS(=O)(=O)c1ccc(F)cc1)C(=O)Nc1ccc(C#N)c(C(F)(F)F)c1`, the activation is reported as -4.55% (inactive).
For `O=C(Cc1ccc(Cl)c(Cl)c1)N1CCCCC1CN1CCCC1` (stereo unspecified), the activation was -15.5% (inactive).
`CC(C)c1c(CN(C)C(C)Cc2ccccc2)n(C)n(-c2ccccc2)c1=O` (stereo unspecified) was tested, and the activation was -14.2% (inactive).
In the case of `OCc1cnc[nH]1`, the activation is reported as -9.48% (inactive).
In the case of `c1ccc(CCCN2CCN(CCOC(c3ccccc3)c3ccccc3)CC2)cc1`, the activation is reported as 1.41% (inactive) and -30.2% (inactive).
`Oc1ccc2c3c1O[C@H]1c4[nH]c5ccccc5c4C[C@@]4(O)C(C2)N(CC2CC2)CCC314` (stereo partly specified) was tested, and the activation was -38.9% (inactive).
For `O=C(NC1CN2CCC1CC2)c1cc2ccoc2cn1` (stereo unspecified), the activation was -11.8% (inactive).
In the case of `NC(Cc1cc(O)c(O)cc1O)C(=O)O` (stereo unspecified), the activation is reported as -19.2% (inactive).
For `Clc1ccc(N2CC3CCC(C2)N3)nn1`, the activation was -9.56% (inactive).
In the case of `CO[C@H]1CC=C2CCN3CCC4=C(CC(=O)OC4)[C@]23C1`, the activation is reported as -25.9% (inactive).
In the case of `COc1ccc2c(c1O)-c1cccc3c1[C@@H](C2)N(C)CC3`, the activation is reported as -2.98% (inactive).
In the case of `Cn1cc(C2=C(c3cn(C4CCN(Cc5ccccn5)CC4)c4ccccc34)C(=O)NC2=O)c2ccccc21`, the Potency is reported as 21.7 µM (active) and the activation is reported as 38.7% (inactive).
For `C1CCC(NC2CCCCC2)CC1`, the activation was 7.53% (inactive).
With `CCOC(C(=O)OCCN(C)C)(c1ccccc1)c1ccccc1` the activation was -3.95% (inactive).
`COc1ccccc1N1CCNCC1` was tested, and the activation was -15.9% (inactive) and 0.526% (inactive).

Each compound was assayed against Cellular tumor antigen p53 (Homo sapiens) (UniProt P04637) (assay: Primary qHTS for small molecule compounds that upregulate eGFP-tagged delta133p53alpha (in C-terminal) cells. (AID 2060324)). Details: NCI-H358 delta133p53alpha-eGFP (C-terminal tag), GFP fluorescence imaging, 24 h; series mostly up to 57.5 µM.
Outline: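 Doxycycline (100 ng/ml, 24 h) first induced the eGFP fusion in NCI-H358 C-terminal-tag cells. Washed-out cells then received titrated compounds for 24 h at 37 °C before paraformaldehyde fixation, Hoechst staining and cytometric GFP quantification.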
In the case of `CCCN(CCC)[C@H]1CCc2c(F)ccc(O)c2C1`, the Potency is reported as “inactive”.
In the case of `CCn1cnc2c(Nc3cccc(Cl)c3)nc(N[C@@H]3CCCC[C@@H]3N)nc21`, the Potency is reported as 5.36 µM (active).
In the case of `N=C(N)c1ccc(CS(=O)(=O)F)cc1`, the Potency is reported as “inactive”.
In the case of `NC(C(=O)O)c1cc(=O)[nH]o1` (stereo unspecified), the Potency is reported as “inactive”.
With `CC[C@@H](CO)NC(=O)[C@@H]1C=C2c3cccc4[nH]cc(c34)C[C@H]2N(C)C1` the Potency was “inactive”.
`NC(N)=NOCC[C@H](N)C(=O)O` was tested, and the Potency was “inactive”.
With `CC[C@@H](CO)NC(=O)[C@@H]1C=C2c3cccc4c3c(cn4C)C[C@H]2N(C)C1` the Potency was “inactive”.
`C#CCN[C@H](C)Cc1ccccc1` was tested, and the Potency was “inactive”.
For `O=C(Cc1ccc(Cl)c(Cl)c1)N1CCCCC1CN1CCCC1` (stereo unspecified), the Potency was “inactive”.
For `OCc1cnc[nH]1`, the Potency was “inactive”.
In the case of `c1ccc(CCCN2CCN(CCOC(c3ccccc3)c3ccccc3)CC2)cc1`, the Potency is reported as “inactive”.
In the case of `Oc1ccc2c3c1O[C@H]1c4[nH]c5ccccc5c4C[C@@]4(O)C(C2)N(CC2CC2)CCC314` (stereo partly specified), the Potency is reported as “inactive”.
For `O=C(NC1CN2CCC1CC2)c1cc2ccoc2cn1` (stereo unspecified), the Potency was “inactive”.
`NC(Cc1cc(O)c(O)cc1O)C(=O)O` (stereo unspecified) was tested, and the Potency was “inactive”.
For `Clc1ccc(N2CC3CCC(C2)N3)nn1`, the Potency was “inactive”.
`CO[C@H]1CC=C2CCN3CCC4=C(CC(=O)OC4)[C@]23C1` was tested, and the Potency was “inactive”.
In the case of `COc1ccc2c(c1O)-c1cccc3c1[C@@H](C2)N(C)CC3`, the Potency is reported as “inactive”.
`COc1ccccc1N1CCNCC1` was tested, and the Potency was “inactive”.
